These results are taken from PubChem BioAssay AID2590 (National Center for Advancing Translational Sciences (NCATS), 2010).

Where “and” joins values, the source holds several entries; their conditions need not be identical. Identical values can stand only once. Inconclusive results are not listed. Calls of active or inactive are those of the source. The call rests on the fitted dose curve; in most records, active means well fitted curve in the direction sought with a large enough effect; inconclusive means small, poorly fitted or top-dose-only effect, or another doubt; inactive means no such curve, though single readings can be large or run the other way.
Potency means the concentration at half of the fitted maximal effect.

Lysosomal acid glucosylceramidase (Homo sapiens), sequence (P04062 whole entry N409S): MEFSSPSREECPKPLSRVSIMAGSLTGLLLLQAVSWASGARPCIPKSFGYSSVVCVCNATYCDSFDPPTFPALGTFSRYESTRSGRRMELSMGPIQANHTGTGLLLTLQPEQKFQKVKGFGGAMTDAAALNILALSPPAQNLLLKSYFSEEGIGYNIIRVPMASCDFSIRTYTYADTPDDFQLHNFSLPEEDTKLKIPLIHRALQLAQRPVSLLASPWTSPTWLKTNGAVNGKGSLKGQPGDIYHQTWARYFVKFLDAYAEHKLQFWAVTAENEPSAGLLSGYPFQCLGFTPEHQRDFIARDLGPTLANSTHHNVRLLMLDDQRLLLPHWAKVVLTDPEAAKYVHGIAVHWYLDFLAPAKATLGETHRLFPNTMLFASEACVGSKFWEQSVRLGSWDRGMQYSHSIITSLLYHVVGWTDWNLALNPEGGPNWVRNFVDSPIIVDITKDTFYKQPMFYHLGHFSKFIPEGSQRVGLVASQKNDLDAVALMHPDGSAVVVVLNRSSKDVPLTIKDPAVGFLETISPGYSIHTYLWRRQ

The target of the experiment is Lysosomal acid glucosylceramidase (Homo sapiens) (UniProt P04062). The experiment can be described thus: qHTS Assay for Inhibitors and Activators of N370S glucocerebrosidase as a Potential Chaperone Treatment of Gaucher Disease: Primary Screen Confirmation.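 On Potency: enzyme source is Gaucher patient spleen homogenate not purified recombinant protein.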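 On activity change, negative = inhibition: 0% = enzyme with DMSO and -100% = no enzyme basal signal.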 As to conditions: N370S glucocerebrosidase enzyme activity, fluorogenic substrate; series mostly up to 54 µM; activity change, negative = inhibition: at the top concentration. The gist of the method:
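Patient-spleen homogenate carrying N370S GC (27 ug) in pH 5.0 citrate buffer with 0.01% Tween-20, 1 mM 4-methylumbelliferyl-beta-glucoside, 40 min at 37C; fluorescence 365/440 nm after NaOH/glycine stop; AC50 from Hill fits.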
With `CCN1CCN(c2nc3c(C)cccn3c(=O)c2/C=C(\C#N)C(=O)NCCOC)CC1`, the “activity change, negative = inhibition” value is 25.1% (inactive).
Regarding `Cc1ccc(-c2nc(Nc3ccc(O)cc3)c3ccccc3n2)cc1`, the Potency is 12.7 µM (active).
On to `CCN(Cc1ccccc1)c1ccc(Br)cn1`, for which the “activity change, negative = inhibition” value was -10.6% (inactive).
As to `CN1CCN(CCCNC(=O)c2ccc(/C=C3\Oc4ccccc4N(Cc4ccccc4F)C3=O)cc2)CC1`, the “activity change, negative = inhibition” value is -18.7% (inactive).
Turning to `Clc1ccccc1-c1nccc(NCc2ccccc2)n1`, the Potency is 8.91 µM (active).
On the same count and under the same terms, the result for `COc1ccccc1S(=O)(=O)N1CCN(c2nc(-c3cccs3)nc3ccccc23)CC1` reads 0.73 µM (active); that for `C#CCOCCOCCOCCNc1nc(N2CCN(C(=O)CCCCCCCCCCNC(=O)[C@H](CCCCN)n3cc(C)nn3)CC2)nc(N2CCN(C(=O)CCCCCCCCCCNC(=O)[C@H](CCCN=C(N)N)n3cc(C[C@@H](C)CC)nn3)CC2)n1`, 7.3 µM (active).
Turning to `Oc1cccc(Nc2nc(-c3ccccc3Cl)nc3ccccc23)c1`, the Potency was 2.06 µM (active).
On the same count and under the same terms, with `COc1cccc(CN(C)c2nc(-c3cccs3)nc3ccccc23)c1` the figure was 2.01 µM (active).
In the case of `c1ccc2c(NCC3CCCO3)nc(N3CCOCC3)nc2c1` (centres undefined), the “activity change, negative = inhibition” value was 6.26% (inactive).
As for `O=S(=O)(Cc1ccccc1)N1CCN(c2nc(-c3cccs3)nc3ccccc23)CC1`, the Potency was 2.25 µM (active).
On the same count and under the same terms, the result for `O=S(=O)(c1ccccc1Br)N1CCN(c2nc(-c3cccs3)nc3ccccc23)CC1` reads 1.3 µM (active).
For the compound `CCCCN(CCCN)c1ccc(Br)cn1`, the “activity change, negative = inhibition” value was -10.7% (inactive).
With `Cc1cccc(NC(=O)Nc2cccc(C)n2)n1`, the “activity change, negative = inhibition” value was 25.9% (inactive).
Same read-out and setting: with `Cc1nc2nc(-c3ccccc3)cn2nc1C` the figure was 8.02% (inactive).
On to `C#CCOCCOCCOCCNc1nc(N2CCN(C(=O)CCCCCCCCCCNC(=O)[C@H](CCCCN)n3cc(CCCC(=O)O)nn3)CC2)nc(N2CCN(C(=O)CCCCCCCCCCNC(=O)[C@H](CCCN=C(N)N)n3cc(C[C@@H](C)CC)nn3)CC2)n1`, for which the Potency was 8.19 µM (active).
On the same count and under the same terms, the result for `O=S(=O)(c1ccccc1F)N1CCN(c2nc(-c3cccs3)nc3ccccc23)CC1` reads 1.63 µM (active).
Still for that read-out and setting: the result for `CCN1CCN(C(=O)CCN(CC(C)C)c2nc(-c3cccs3)nc3ccccc23)CC1` reads 20.2 µM (active); that for `Cc1cc(C)cc(N(CC(=O)Nc2ccc(Br)cc2)S(=O)(=O)c2c(C)[nH]c(=O)[nH]c2=O)c1`, 2.06 µM (active).
As for `Cc1ccc(S(=O)(=O)N2CCN(c3nc(-c4ccc(F)cc4)nc4cc(Cl)ccc34)CC2)cc1`, the “activity change, negative = inhibition” value is 2.08% (inactive).
With `O=S(=O)(c1ccc(F)cc1)N1CCN(c2nc(-c3cccs3)nc3ccccc23)CC1`, the Potency was 1.27 µM (active) and 713 nM (active).
With `O=S(=O)(c1cccc(C(F)(F)F)c1)N1CCN(c2nc(-c3cccs3)nc3cc(Cl)ccc23)CC1`, the “activity change, negative = inhibition” value is 0.777% (inactive).
In the case of `Cc1ccccc1S(=O)(=O)N1CCN(c2nc(-c3cccs3)nc3ccccc23)CC1`, the Potency is 2.53 µM (active).
Same read-out and setting: the result for `O=C(NCCN1CCOCC1)c1ccc(/C=C2\Sc3ccccc3N(Cc3ccccc3F)C2=O)cc1` reads 7.3 µM (active); that for `O=S(=O)(c1ccc(Cl)cc1)N1CCN(c2nc(Nc3cc(Cl)ccc3O)nc3ccccc23)CC1`, 2.59 µM (active); that for `O=C(NCCCc1cnc[nH]1)NCCCN(Cc1ccc(Cl)cc1)c1ccc(Br)cn1`, 1.01 µM (active).
On the same count and under the same terms, with `CC(C)(C)c1cccc(S(=O)(=O)N2CCN(c3nc(-c4cccs4)nc4ccccc34)CC2)c1` the figure was 1.63 µM (active); with `CCN(CC)c1ccc(Br)cn1`, 9.18 µM (active).
On to `O=C(Nc1cc(Br)ccc1O)c1cnn2c(C(F)F)cc(C3CC3)nc12`, for which the “activity change, negative = inhibition” value is 7.23% (inactive).
